Screens deposited in PubChem by National Center for Advancing Translational Sciences (NCATS).
Only some compounds are listed: those with a hit (about 5.8% of all), similar ones and a draw of the others.
RORg inh: blocks mouse ROR gamma transcriptional activity | P51450 | Drosophila S2 Gal4-RORgamma UAS-luciferase reporter, 20 h | Potency, µM (series often up to 53.6 µM), without a hit: at the highest dose activity change, negative = inhibition, usual class: inhibitors | 310,000 compounds, 5.4% hits; note: potency is the fitted concentration of half-maximal effect; % is set by controls: 0 for no effect and ±100 for the full control effect; nearly all actives have a fitted effect of over 60% in size
Target sequence (P51450 whole entry, looked up, the tested form may be a part): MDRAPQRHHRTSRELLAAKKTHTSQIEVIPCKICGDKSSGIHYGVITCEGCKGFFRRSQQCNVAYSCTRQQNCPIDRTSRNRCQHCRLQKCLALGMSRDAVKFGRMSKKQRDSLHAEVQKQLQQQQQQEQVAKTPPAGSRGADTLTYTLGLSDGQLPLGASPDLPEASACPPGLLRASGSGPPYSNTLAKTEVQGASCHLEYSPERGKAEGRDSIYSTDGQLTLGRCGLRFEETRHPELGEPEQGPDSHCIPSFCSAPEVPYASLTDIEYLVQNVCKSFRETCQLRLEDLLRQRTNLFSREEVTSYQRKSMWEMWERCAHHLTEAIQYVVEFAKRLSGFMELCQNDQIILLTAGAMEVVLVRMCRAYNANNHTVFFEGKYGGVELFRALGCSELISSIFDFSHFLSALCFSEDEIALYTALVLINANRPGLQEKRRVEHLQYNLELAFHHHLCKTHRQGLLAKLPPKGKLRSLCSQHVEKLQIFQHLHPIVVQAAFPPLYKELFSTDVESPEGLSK
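A Gal4/UAS one-hybrid system in insect cells: metallothionein-promoter Gal4–ROR gamma fusion plus Photinus luciferase reporter. Copper sulfate 700 uM final, 20 hr ambient incubation, luminescent detection after 10 min with reagent.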
TRPV1 PAM: enhances activation of the human vanilloid receptor TRPV1; Q8NER1; TRPV1-expressing cells, Fluo-8 calcium influx, capsaicin EC20 potentiation; potentiation, % at 8.33 µM; 320,000 compounds, 0.02% hits; AID 540277; in the data active = potentiation above about 80%; inconclusive = between about 30% and that limit; note: 0% is about no effect
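Cells expressing TRPV1 were dye-loaded with Fluo-8 and read kinetically: 10 s baseline, 3 min after compound (agonist portion), then 2 min after EC20 capsaicin (allosteric enhancer portion). Calcium-bound dye fluorescence at 480/520 nm.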
Gal4-VP16 FLuc: inhibits Gal4-VP16 luciferase reporter, ROR gamma counter-screen. Potency, µM (series often up to 53.6 µM), for the others: at the top dose activity, negative = inhibition, actives largely listed as inhibitors. 310,000 compounds, 3.5% hits. Drosophila S2 Gal4-VP16 UAS-luciferase, luminescence, 20 h;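 note: Gal4-VP16 expression switched on by copper sulfate through the metallothionein promoter; potency is the fitted concentration of half-maximal effect; % is set by controls: 0 for no effect and ±100 for the full control effect; nearly all actives have a fitted effect of over 50% in size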
TRPV1 ag: human TRPV1 agonism | TRPV1-expressing cells, Fluo-8 calcium influx, agonist mode | 320,000 compounds, 0.19% hits | AID 540275 | activation, % at 8.33 µM; in the data active = activation above about 80%; inconclusive = between about 30% and that limit; note: 0% is about no effect
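TRPV1-expressing cells were cultured overnight at 35.5C and loaded with Fluo-8 calcium dye for 40 to 90 min at room temperature. After a 10 s baseline, compound was added and calcium influx was read kinetically for 3 min (ex 480/em 520 nm).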
uPA surface inh: blocks generation of uPA at the cell surface | Potency, µM (top dose mostly 38.3 µM), without a hit: at the highest dose activity change, negative = inhibition, hits mostly inhibitors | cell surface uPA generation assay, qHTS | 330,000 compounds, 0.31% hits; active = well fitted inhibition curve with a large enough effect; inconclusive = small, poorly fitted or top-dose-only effect; inactive = no such curve, though single readings can be large or run the other way; tested in mouse RAW 264.7 cells; note: potency is the fitted concentration of half-maximal effect; % is set by controls: 0 for no effect and ±100 for the full control effect; nearly all actives have a fitted effect of over 55% in size
* marks the source's active call; other numbers are inactive results; [ ] = another dose, or the depositor's remark. Unless noted, calls come from the whole dose curve; as a rule, active = well fitted curve in the direction sought with a large enough effect; inconclusive = small, poorly fitted or top-dose-only effect, or another doubt; inactive = no such curve, though single readings can be large; an effect the other way counts as inactive or inconclusive.

Cn1nc(CC(=O)Nc2ccc(N3CCN(C(=O)OC(C)(C)C)CC3)cc2)c2ccccc2c1=O was read as RORg inh inconclusive, TRPV1 PAM -1, Gal4-VP16 FLuc 2.5µM*, TRPV1 ag 4 and uPA surface inh -1%.
S=c1[nH]nc(-c2ccco2)n1/N=C/C=C/c1ccco1 was read as RORg inh 7.1µM*, TRPV1 PAM 27, Gal4-VP16 FLuc 10µM*, TRPV1 ag 1 and uPA surface inh -1%.
Screening COc1ccc(C(=O)/C=C/c2ccc(OC)cc2OC)c(O)c1 returned RORg inh 0.79µM*, TRPV1 PAM -10, Gal4-VP16 FLuc 21%, TRPV1 ag 0 and uPA surface inh inconclusive.
CCOc1ccc(NS(=O)(=O)c2ccc(NC(=O)c3cccnc3)c(OC)c2)cc1 was read as RORg inh 16%, TRPV1 PAM -5, Gal4-VP16 FLuc -6%, TRPV1 ag 1 and uPA surface inh -1%.
For CCCN(CCC)S(=O)(=O)c1ccc(C(=O)Nc2nnc(-c3cccc(OC)c3)o2)cc1 the results were RORg inh 0.4µM*, TRPV1 PAM 14, Gal4-VP16 FLuc 0.63µM*, TRPV1 ag -1 and uPA surface inh -3%.
For Cc1cccc(NC(=S)NNC(=O)c2ccco2)c1 the results were RORg inh -21%, TRPV1 PAM 16, Gal4-VP16 FLuc -8% and TRPV1 ag 5.
`O=C(O)c1nnn(-c2cccc(C(F)(F)F)c2)c1-c1ccccc1` gave RORg inh -8%, TRPV1 PAM 4, Gal4-VP16 FLuc 6%, TRPV1 ag -3 and uPA surface inh 7%.
For COc1cccc(NC(=O)C(C)C)c1 the results were TRPV1 PAM -6, TRPV1 ag 2 and uPA surface inh 5%.
c1ccc(-c2cn3ccccc3n2)cc1 was read as uPA surface inh -6%.
COc1cccc2c1C(=O)c1c(O)c3c(c(O)c1C2=O)C[C@](O)(C(C)=O)C[C@H]3O[C@@H]1C[C@H](N)[C@H](O)[C@H](C)O1 was read as RORg inh 5.6µM* and Gal4-VP16 FLuc 4.5µM*.
CCn1c(-c2cc(-c3cc(C)ccc3C)nc3ccccc23)n[nH]c1=S was read as RORg inh inconclusive, TRPV1 PAM -1, Gal4-VP16 FLuc -1%, TRPV1 ag -5 and uPA surface inh 1%.
`O=C(N/N=C\c1ccc[nH]1)C1COc2ccccc2O1` (configuration not stated) gave RORg inh 11µM*, TRPV1 PAM -11, Gal4-VP16 FLuc inconclusive, TRPV1 ag 4 and uPA surface inh 8%.
Screening Cc1ccc(S(=O)(=O)N[C@H]2COC(=O)C/C=C\[C@@H](C)COC(=O)C/C=C\[C@@H]2C)cc1 returned RORg inh 20%[10 µM] and Gal4-VP16 FLuc -3%[10 µM].
For Fc1ccc(C(Nc2ccccn2)c2c[nH]c3ccccc23)cc1 (configuration not stated) the results were RORg inh -2%, TRPV1 PAM 9, Gal4-VP16 FLuc -4%, TRPV1 ag -2 and uPA surface inh -22%.
Screening COc1cnc(-c2ccccn2)nc1Oc1ccc(F)cc1F returned RORg inh 5.6µM*, TRPV1 PAM 23, Gal4-VP16 FLuc inconclusive, TRPV1 ag 2 and uPA surface inh -3%.
Screening Nc1c(C(=O)NC2CCCCC2)c2nc3ccccc3nc2n1/N=C/c1ccco1 returned RORg inh 13µM*, TRPV1 PAM -1, Gal4-VP16 FLuc inconclusive and TRPV1 ag 0.
For COc1ccc(NC(=S)NCC(O)c2ccccc2)c(OC)c1 (configuration not stated) the results were RORg inh -3%, TRPV1 PAM -11, Gal4-VP16 FLuc 4%, TRPV1 ag -1 and uPA surface inh 1%.
`C#CCCCC(=O)Nc1ccccc1` gave RORg inh -10% and Gal4-VP16 FLuc 2%.
For N#C/C(=N\Nc1ccc(S(=O)(=O)N2CCc3ccccc32)cc1)C(N)=S the results were RORg inh 11µM*, TRPV1 PAM -1, Gal4-VP16 FLuc inconclusive, TRPV1 ag -1 and uPA surface inh -2%.
`COc1ccccc1N1CCN(C2CCCN(C(=O)c3oc(C)cc3C)C2)CC1` (configuration not stated) gave RORg inh -8%, TRPV1 PAM 4, Gal4-VP16 FLuc -5%, TRPV1 ag -3 and uPA surface inh 2%.
CN(C(=O)CSc1ncnc2sc(-c3ccccc3)cc12)C1CCS(=O)(=O)C1 (configuration not stated) was read as RORg inh 11µM*, TRPV1 PAM -5, Gal4-VP16 FLuc inconclusive, TRPV1 ag 7 and uPA surface inh 5%.
For COc1cc2ccccc2cc1C(=O)NC(=S)Nc1nnn(C)n1 the results were RORg inh 1µM*, TRPV1 PAM 9, Gal4-VP16 FLuc 1.1µM*, TRPV1 ag -3 and uPA surface inh 1%.
Cc1cc(NC(=O)CC(C)C)c(=O)n(Cc2ccccc2F)c1 was read as RORg inh -7%[1.91 µM], TRPV1 PAM 15, Gal4-VP16 FLuc 9%, TRPV1 ag 1 and uPA surface inh -3%.
For Cc1nc(C(=O)O)cc2c1[nH]c1ccccc12 the results were TRPV1 PAM 7, TRPV1 ag -1 and uPA surface inh 3%.
For CCOc1ccc(Cn2c3ccc(OC)cc3c3nc4ccccc4nc32)cc1OC the results were RORg inh 13µM*, TRPV1 PAM inconclusive, Gal4-VP16 FLuc inconclusive, TRPV1 ag 3 and uPA surface inh 2%.
For NNC(=O)CSc1c(-c2ccccc2)c2cc(Cl)ccc2[nH]c1=O the results were RORg inh -3%, TRPV1 PAM 18, Gal4-VP16 FLuc 5%, TRPV1 ag 9 and uPA surface inh 0%.
O=c1c2c([N+](=O)[O-])cc([N+](=O)[O-])cc2sn1-c1ccc(Br)cc1 was read as RORg inh 8.9µM*, TRPV1 PAM -11, Gal4-VP16 FLuc 10µM*, TRPV1 ag 6 and uPA surface inh 12%.
Screening CC1=NN(C(N)=S)C(=O)C1N=Nc1ccc(C)c(Br)c1 (configuration not stated) returned RORg inh 0.71µM*, TRPV1 PAM 0, Gal4-VP16 FLuc 2.8µM*, TRPV1 ag -1 and uPA surface inh 12%.
`COc1ccc(-c2n[nH]c(=S)n2Cc2ccccc2)cc1` gave RORg inh 7.9µM*, TRPV1 PAM 9, Gal4-VP16 FLuc 7.1µM*, TRPV1 ag -1 and uPA surface inh 2%.
`C(=C\c1ccccc1)/CN1CCN(Cc2nc(Cc3ccccc3)no2)CC1` gave RORg inh 20%, TRPV1 PAM -11, Gal4-VP16 FLuc 1%, TRPV1 ag 22 and uPA surface inh 0%.
For CC1CCN(c2ccc3nnc(CCC(=O)N4CCN(c5ccccc5F)CC4)n3n2)CC1 the results were RORg inh -10%, TRPV1 PAM 2, Gal4-VP16 FLuc -7%, TRPV1 ag 0 and uPA surface inh 7%.
For CC(C)c1ccc(O)c(NC(=S)NC(=O)CCc2ccccc2)c1 the results were RORg inh 13µM*, TRPV1 PAM 22, Gal4-VP16 FLuc -30%, TRPV1 ag -4 and uPA surface inh -3%.
